From the supplement of paper PMC9694430

Legend:
Test in all cases: thermal shift delta Tm vs DMSO control; higher = stronger stabilization (binding)
Conditions in all cases: 12.5 µM; protein concentration 2 µM
LOC_OS01G01410-cb001 = test system: LOC_OS01G01410-cb001
Outline: (§1)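 Purified, E. coli-expressed rice kinase domain constructs were tested by differential scanning fluorimetry in 96-well plates: 19.5 μl of 2 μM kinase in 100 mM potassium phosphate pH 7.5, 150 mM NaCl, 10% glycerol, 5 × SYPRO Orange, plus compound in DMSO. Fluorescence was read from 25°C to 95°C at 0.05°C/s. Melting temperatures came from Boltzmann fits, and the shift is the triplicate mean relative to protein with DMSO alone.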

LOC_OS01G02750-cb003 = test system: LOC_OS01G02750-cb003
Outline: as §1

LOC_OS01G10900-cb004 = test system: LOC_OS01G10900-cb004
Outline: as §1

LOC_OS01G13800-cb001 = test system: LOC_OS01G13800-cb001
Outline: as §1

LOC_OS01G14860-cb001 = test system: LOC_OS01G14860-cb001
Outline: as §1

LOC_OS01G21960-cb002 = test system: LOC_OS01G21960-cb002
Outline: as §1

LOC_OS01G39600-cb002 = test system: LOC_OS01G39600-cb002
Outline: as §1

LOC_OS01G48390-cb002 = test system: LOC_OS01G48390-cb002
Outline: as §1

LOC_OS01G51400-cb002 = test system: LOC_OS01G51400-cb002
Outline: as §1

LOC_OS01G52050-cb004 = test system: T1, LOC_OS01G52050-cb004
T1 sequence (whole entry): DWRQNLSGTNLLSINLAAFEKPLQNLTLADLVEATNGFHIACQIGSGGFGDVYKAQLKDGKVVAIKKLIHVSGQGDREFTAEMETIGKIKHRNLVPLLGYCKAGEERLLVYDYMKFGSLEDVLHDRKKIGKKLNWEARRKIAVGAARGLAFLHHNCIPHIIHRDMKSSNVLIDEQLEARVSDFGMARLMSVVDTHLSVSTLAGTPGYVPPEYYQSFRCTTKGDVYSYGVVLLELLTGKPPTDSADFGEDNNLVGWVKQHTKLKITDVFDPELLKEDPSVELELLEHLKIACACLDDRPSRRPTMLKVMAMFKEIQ
Outline: as §1

LOC_OS01G57100-cb003 = test system: LOC_OS01G57100-cb003
Outline: as §1

LOC_OS01G60330-cb001 = test system: LOC_OS01G60330-cb001
Outline: as §1

LOC_OS01G60700-cb002 = test system: LOC_OS01G60700-cb002
Outline: as §1

LOC_OS01G63280-cb003 = test system: LOC_OS01G63280-cb003
Outline: as §1

LOC_OS01G67340-cb003 = test system: LOC_OS01G67340-cb003
Outline: as §1

LOC_OS01G70970-cb002 = test system: LOC_OS01G70970-cb002
Outline: as §1

LOC_OS02G07810-cb001 = test system: LOC_OS02G07810-cb001
Outline: as §1

LOC_OS02G08530-cb003 = test system: LOC_OS02G08530-cb003
Outline: as §1

LOC_OS02G14120-cb001 = test system: LOC_OS02G14120-cb001
Outline: as §1

LOC_OS02G17970-cb001 = test system: LOC_OS02G17970-cb001
Outline: as §1

Structure (SMILES) | thermal shift delta Tm (LOC_OS01G01410-cb001) [°C] | thermal shift delta Tm (LOC_OS01G02750-cb003) [°C] | thermal shift delta Tm (LOC_OS01G10900-cb004) [°C] | thermal shift delta Tm (LOC_OS01G13800-cb001) [°C] | thermal shift delta Tm (LOC_OS01G14860-cb001) [°C] | thermal shift delta Tm (LOC_OS01G21960-cb002) [°C] | thermal shift delta Tm (LOC_OS01G39600-cb002) [°C] | thermal shift delta Tm (LOC_OS01G48390-cb002) [°C] | thermal shift delta Tm (LOC_OS01G51400-cb002) [°C] | thermal shift delta Tm (LOC_OS01G52050-cb004) [°C] | thermal shift delta Tm (LOC_OS01G57100-cb003) [°C] | thermal shift delta Tm (LOC_OS01G60330-cb001) [°C] | thermal shift delta Tm (LOC_OS01G60700-cb002) [°C] | thermal shift delta Tm (LOC_OS01G63280-cb003) [°C] | thermal shift delta Tm (LOC_OS01G67340-cb003) [°C] | thermal shift delta Tm (LOC_OS01G70970-cb002) [°C] | thermal shift delta Tm (LOC_OS02G07810-cb001) [°C] | thermal shift delta Tm (LOC_OS02G08530-cb003) [°C] | thermal shift delta Tm (LOC_OS02G14120-cb001) [°C] | thermal shift delta Tm (LOC_OS02G17970-cb001) [°C]
CN1CCC(CNc2ccc3ncc(-c4cccc(OC(F)(F)F)c4)n3n2)CC1 [SGI-1776 free base] | 0.34 | 4.11 | 3.96 | 0.13 | 0.51 | 2.41 | 0.68 | 0.82 | 0.07 | 3.81 | 0.83 | 0.19 | 0.47 | 0.98 | -0.25 | 1.79 | 0.42 | 2.78 | 7.23 | -0.26
C[C@@H](Oc1ccc2[nH]nc(/C=C/c3cnn(CCO)c3)c2c1)c1c(Cl)cncc1Cl | 5.27 | 7.14 | 7 | -0.36 | 5.34 | 3.51 | 9.68 | 4.56 | 0.89 | 11.2 | 2.21 | 7.79 | 0.64 | 7.65 | 12.6 | 12.2 | 0.37 | 5.56 | 15 | -0.09
CC[C@@H]1C(=O)N(C)c2cnc(Nc3ccc(C(=O)N[C@H]4CC[C@H](N5CCN(CC6CC6)CC5)CC4)cc3OC)nc2N1C(C)C [Volasertib (BI 6727)] | 0.74 | 0.38 | 0.15 | 0.22 | 0.21 | 0.37 | 0.25 | 0.32 | 0.11 | 0.22 | 1.58 | 2.49 | 0.62 | 0.08 | 1.23 | 0.17 | 0.23 | 1.87 | -0.05 | 0.41
CC(C)n1nc(-c2ccc3oc(N)nc3c2)c2c(N)ncnc21 | 0.59 | 1.42 | 0.77 | -0.13 | 0.42 | 0.3 | -0.69 | 1.9 | 0.43 | 0.95 | 0.15 | 0.88 | 0.9 | 0.99 | 0.39 | 0.54 | 0.31 | 1.77 | 1.77 | 1.04
Cc1cn(-c2cc(NC(=O)c3ccc(C)c(Nc4nccc(-c5cccnc5)n4)c3)cc(C(F)(F)F)c2)cn1 [Nilotinib (AMN-107)] | 1.05 | 0.56 | 0.78 | -0.11 | 0.32 | 0.28 | 0.67 | 0.45 | 0.48 | -0.02 | 0.85 | 1.29 | 0.99 | 0.49 | -0.08 | 0.3 | 0.5 | 0.55 | 0.37 | 0.01
Cn1cc(-c2ccc3c(c2)CCN3C(=O)Cc2cccc(C(F)(F)F)c2)c2c(N)ncnc21 | 1.18 | 3.93 | 2.83 | -0.12 | 0.47 | 0.33 | 0.17 | 0.89 | -0.22 | 2.35 | 1.46 | -0.42 | 0.15 | 9.43 | 3.52 | 0.54 | 0.74 | 1.06 | 3.86 | 0.57
